Seven compounds from PubChem BioAssay (NCI) can be followed below.

Holding throughout (test): NCI-60 one-dose screen, 48 h (100 = growth as untreated, 0 = no growth, -100 = all killed)
One test has as its system HCT-15 colon. The conditions noted are these: 10 µM unless noted.
In another test the test system is HT29 colon. The conditions noted are these: 10 µM unless noted.
The subject of a further test is SNB-75 CNS. To be noted: 10 µM unless noted.
The subject of a further test is SNB-19 CNS. To be noted: 10 µM unless noted.
The test system of a further test is U251 CNS. To be noted: 10 µM unless noted.
A further test relates to PC-3 prostate. To be noted: 10 µM unless noted.
The next test deals with SK-MEL-5 melanoma. The conditions noted are these: 10 µM unless noted.
The test system of another test is UACC-62 melanoma. The conditions noted are these: 10 µM unless noted.
In a further test the test system is LOX IMVI melanoma. The conditions noted are these: 10 µM.
Another test concerns SK-MEL-28 melanoma. The conditions noted are these: 10 µM unless noted.
The subject of a further test is SK-MEL-2 melanoma. To be noted: 10 µM unless noted.
A further test deals with EKVX NSCLC. The conditions noted are these: 10 µM unless noted.
The test system of the next test is SN12C renal. The conditions noted are these: 10 µM unless noted.
The next test concerns UO-31 renal. To be noted: 10 µM unless noted.
For the next test, the system named is TK-10 renal. The conditions noted are these: 10 µM unless noted.
In a further test the test system is ACHN renal. To be noted: 10 µM unless noted.
The subject of another test is CAKI-1 renal. To be noted: 10 µM unless noted.
A further test has as its system A498 renal. To be noted: 10 µM unless noted.
A further test has as its system CCRF-CEM leukemia. To be noted: 10 µM unless noted.
Another test relates to MOLT-4 leukemia. The conditions noted are these: 10 µM unless noted.

Compounds without any hit were thinned out: in the full panel of roughly 83,000, 20% have a hit.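 Testing used 96-well plates and a 48-hour single-concentration exposure. Example: -40 means 40% of the starting cells died.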 A number with no mark means an inactive call. Activity calls are given as the source filed them. The calls were made as follows: active = growth percent below 10; inactive = the rest.

Consider `CC1(C)CC[C@]2(C(=O)O)CC[C@]3(C)C(=CCC4[C@@]5(C)C[C@@H](O)[C@@H]6OC(c7ccccc7Br)OC[C@@]6(C)C5CC[C@]43C)C2C1` (stereo not given in full), for which the growth is 8.96% (active) with HCT-15 colon; 13.1% with HT29 colon; 48.1% with SNB-75 CNS; 27.7% with SNB-19 CNS; 13.2% in the test with U251 CNS; 13.1% in the test on PC-3 prostate. In addition, the growth with SK-MEL-5 melanoma was 7% (active); with UACC-62 melanoma, 28.5%; in the test on LOX IMVI melanoma, 13.5%; in the test with SK-MEL-28 melanoma, 39.5%; in the test with SK-MEL-2 melanoma, -1.06% (active); in the test on EKVX NSCLC, 18.4%. In addition, the growth with SN12C renal was 14.9%; with UO-31 renal, 15.5%; with TK-10 renal it was 21%; in the test on ACHN renal it was 9.85% (active); in the test on CAKI-1 renal, 14.6%; in the test on A498 renal, 23.7%. In addition, the growth was 13.1% in the test on CCRF-CEM leukemia and 10.5% in the test with MOLT-4 leukemia.
Consider `Nc1nc(-c2ccccc2)c(N=Nc2ccc([N+](=O)[O-])cc2Cl)s1`, for which the growth in the test on HCT-15 colon is 68.1%; in the test with HT29 colon it was 96.2%; in the test on SNB-75 CNS, 85.7%; with SNB-19 CNS, 96.3%; in the test on U251 CNS, 82.5%; in the test with PC-3 prostate, 77.7%. Besides, the growth in the test with SK-MEL-5 melanoma was 42.5%; in the test on UACC-62 melanoma, 57.8%; in the test with LOX IMVI melanoma, 98%; in the test with SK-MEL-28 melanoma it was 89.1%; with SK-MEL-2 melanoma, 43.4%; with EKVX NSCLC, 89.2%. Besides, the growth is 83.7% in the test on SN12C renal; 94.9% in the test on UO-31 renal; 172% in the test on TK-10 renal; 79.1% with ACHN renal; 81.2% in the test on CAKI-1 renal; 73.6% in the test on A498 renal. The growth was 78.7% in the test with CCRF-CEM leukemia and 79% in the test on MOLT-4 leukemia.
In the case of `COc1cc(C2CC(c3ccc(S(=O)(=O)NCCNc4nc(Nc5ccc(F)cc5)nc(N(C)C)n4)cc3)=Nc3c(N)nc(N)nc3N2)cc(OC)c1OC` (stereo not given), the growth is 92.5% with HCT-15 colon; 96.5% in the test on HT29 colon; 82.8% with SNB-75 CNS; 67.5% in the test on SNB-19 CNS; 69.6% in the test with U251 CNS; 86.3% in the test on PC-3 prostate. The growth in the test with SK-MEL-5 melanoma is 64.2%; with UACC-62 melanoma, 76.4%; in the test on LOX IMVI melanoma, 66.9%; in the test with SK-MEL-28 melanoma it was 88.1%; with SK-MEL-2 melanoma, 90.8%; in the test with EKVX NSCLC, 87.3%. For the same compound, the growth with SN12C renal is 83.9%; in the test on UO-31 renal it was 86.1%; in the test on TK-10 renal, 95.4%; with ACHN renal, 96.8%; with CAKI-1 renal, 90.4%; with A498 renal, 86.8%. Besides, the growth is 33.8% in the test on CCRF-CEM leukemia and 34.4% in the test with MOLT-4 leukemia.
`Cc1ccc(S(=O)(=O)c2nc(S(=O)(=O)c3ccc(C)cc3)c(N3CCC(O)CC3)s2)cc1`: the growth in the test on HCT-15 colon is 22.9%; in the test on HT29 colon, 77.8%; in the test on SNB-75 CNS, 97.5%; in the test with SNB-19 CNS it was 68.3%; with U251 CNS it was 57.7%; with PC-3 prostate, 56.8%. Besides, the growth in the test on SK-MEL-5 melanoma was 78.1%; in the test with UACC-62 melanoma, 42%; in the test on LOX IMVI melanoma, 50.5%; in the test on SK-MEL-28 melanoma, 81.9%; with SK-MEL-2 melanoma, 66.6%; in the test on EKVX NSCLC, 63.1%. In addition, the growth was 74% in the test on SN12C renal; 73.7% with UO-31 renal; 129% in the test on TK-10 renal; 97.8% in the test with ACHN renal; 69.2% in the test with CAKI-1 renal; 86.1% in the test on A498 renal. Further, the values for the growth in the test on CCRF-CEM leukemia and in the test with MOLT-4 leukemia were 23.8% and 38%, respectively.
For `O=[N+]([O-])c1ccc(/C=C/c2nc3ccccc3n3c(=S)[nH]nc23)cc1`, the growth is 82.1% in the test with HCT-15 colon; 93.4% with HT29 colon; 102% with SNB-75 CNS; 78.4% with SNB-19 CNS; 76.2% with U251 CNS; 65.8% in the test on PC-3 prostate. Besides, the growth in the test with SK-MEL-5 melanoma was 61.8%; in the test with UACC-62 melanoma, 63.3%; in the test on LOX IMVI melanoma it was 91.3%; with SK-MEL-28 melanoma it was 82.7%; with SK-MEL-2 melanoma, 86.3%; with EKVX NSCLC, 70.7%. Also, the growth in the test with SN12C renal is 71.1%; in the test on UO-31 renal it was 47.7%; in the test on TK-10 renal, 127%; with ACHN renal it was 72.7%; in the test with CAKI-1 renal, 75.2%; with A498 renal it was 91.9%. In addition, the growth in the test on CCRF-CEM leukemia was 69.8%; in the test with MOLT-4 leukemia, 75.5%.
For the compound `CN(C)c1nc(NCCNS(=O)(=O)c2ccc(C3=Nc4c(N)nc(N)nc4NC(c4ccc(F)cc4)C3)cc2)nc(Nc2ccc(F)cc2)n1` (stereo not given), the growth is 44.7% in the test on HCT-15 colon; 10% in the test with HT29 colon; 58.6% in the test with SNB-75 CNS; 46.1% in the test on SNB-19 CNS; 31.6% in the test on U251 CNS; 18.9% with PC-3 prostate. Also, the growth is 21.3% with SK-MEL-5 melanoma; 45.2% in the test with UACC-62 melanoma; -40% (active) with LOX IMVI melanoma; 55.4% with SK-MEL-28 melanoma; 58.7% in the test with SK-MEL-2 melanoma; 47.5% in the test on EKVX NSCLC. Besides, the growth was 42.7% in the test with SN12C renal; 82.9% in the test on UO-31 renal; 65.9% in the test with TK-10 renal; 77.1% with ACHN renal; 64.4% in the test on CAKI-1 renal; 53.3% with A498 renal. In addition, the values for the growth with CCRF-CEM leukemia and in the test with MOLT-4 leukemia were 8.67% (active) and 6.56% (active), respectively.
As to `O=C(NN1C(=O)/C(=C/C=C/c2ccc([N+](=O)[O-])o2)SC1=S)c1ccccc1O`, the growth is -80.3% (active) in the test with HCT-15 colon; -72.2% (active) with HT29 colon; -61.8% (active) with SNB-75 CNS; -96.1% (active) in the test with SNB-19 CNS; -99.5% (active) in the test on U251 CNS; -6.66% (active) with PC-3 prostate. For the same compound, the growth in the test on SK-MEL-5 melanoma is -100% (active); in the test with UACC-62 melanoma it was -93.7% (active); in the test on LOX IMVI melanoma, -91.6% (active); with SK-MEL-28 melanoma it was -94.6% (active); with SK-MEL-2 melanoma, -86.9% (active); in the test with EKVX NSCLC, -94.1% (active). Also, the growth was -98.2% (active) in the test with SN12C renal; -99.5% (active) in the test on UO-31 renal; -87.6% (active) with TK-10 renal; -100% (active) in the test with ACHN renal; -100% (active) with CAKI-1 renal; -61.2% (active) in the test with A498 renal. Further, the growth in the test with CCRF-CEM leukemia was 5.02% (active); with MOLT-4 leukemia, 6.95% (active).
